Test results as given in the supplement of paper PMC6555819.

How the values were obtained:
Experiment in all cases: PBM binding z-score (relative to random genomic background probes); higher = stronger binding; sequences stand for … in GC…GCGATTGACAGCGTAGAATGAAGG
[1] = tested on: PPARg:RXRa DBDmut IVT, anti-RXR (DBD mutation: RXRa K156A/R161A, NR concentration 270 nM, RXRa partner concentration 90 nM)
Procedure, shortened: (§1)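 Binding z-scores were set against random background probes. The data came from custom Agilent 4×180K protein-binding microarrays carrying double-stranded probes with 34-nt variable regions, incubated 1 h with ligand-free nuclear receptor dimers. Partner-specific antibodies detected binding, and scanned fluorescence was regression-normalized.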

[2] = tested on: PPARg:RXRa IVT, anti-PPARg (NR concentration 270 nM, RXRa partner concentration 90 nM)
Procedure, shortened: as §1

[3] = tested on: PPARg DBDmut:RXRa IVT, anti-PPARg (DBD mutation: PPARg1 K132A/R137A, NR concentration 270 nM, RXRa partner concentration 90 nM)
Procedure, shortened: as §1

[4] = tested on: PPARg DBDmut IVT, anti-PPARg (DBD mutation: PPARg1 K132A/R137A, NR concentration 270 nM)
Procedure, shortened: as §1

[5] = tested on: PPARg homodimer (NR concentration 180 nM)
Procedure, shortened: as §1

[6] = tested on: PXR:RXRa (NR concentration 270 nM, RXRa partner concentration 90 nM)
Procedure, shortened: as §1

[7] = tested on: PXR homodimer (NR concentration 270 nM)
Procedure, shortened: as §1

[8] = tested on: RARa:RXR (NR concentration 270 nM, RXRa partner concentration 90 nM)
Procedure, shortened: as §1

[9] = tested on: RARa homodimer (NR concentration 270 nM)
Procedure, shortened: as §1

[10] = tested on: RARb:RXRa (NR concentration 270 nM, RXRa partner concentration 90 nM)
Procedure, shortened: as §1

| Sequence | PBM binding z-score [1] | PBM binding z-score [2] | PBM binding z-score [3] | PBM binding z-score [4] | PBM binding z-score [5] | PBM binding z-score [6] | PBM binding z-score [7] | PBM binding z-score [8] | PBM binding z-score [9] | PBM binding z-score [10] |
| --- | --- | --- | --- | --- | --- | --- | --- | --- | --- | --- |
| CCGACTGGCGCAAAGGTTACCATACTCAGTACGA | 0.771 | 2.5 | -1.09 | -0.747 | 0.747 | 1.7 | -0.233 | 2.04 | -0.0622 | 1.75 |
| CGTCCAAGGTCAAGGTCAGTGCAAGAGACTCGAA | 3.72 | 4.78 | -0.258 | -0.287 | 3.45 | 5.43 | 2.22 | 5.21 | 1.13 | 5.62 |
| TCATATAGGTAAATGCTAGGTGAAAGGCCGATCT | 3.92 | 2.61 | 1.09 | 0.912 | 1.13 | 0.776 | 0.428 | 1.1 | 1.3 | 0.655 |
| GCTATTAGTTGAGAGGGCAACCGAATGATTCTCG | 0.549 | 0.28 | 0.117 | -0.0279 | 0.87 | 0.651 | -0.0553 | 0.826 | 0.278 | 1.4 |
| CGTCAAAGTTCAACTAACGTAACGTAAAGCACGC | 0.504 | 1.8 | 1.16 | 1.48 | 3.23 | 4.55 | 3.33 | 3.3 | 1.91 | 5.14 |
| GTACGAAGGTGAATAGGTCGTTGATGAGTAGGCG | 1.5 | 2.19 | -0.159 | -0.129 | 0.859 | 0.754 | -0.215 | 1.75 | 0.356 | 2.01 |
| TCGAGTCGGTTAGGGGCATTCAGAATGGCGTCGA | 0.464 | -0.15 | -1.37 | -1.74 | -0.435 | 0.545 | -0.165 | 0.325 | -1.4 | 0.501 |
| CCTACTGGGCCAAAAAGGTGATTGATGCCGATAA | 2.58 | 2.98 | -0.0281 | -0.242 | 0.459 | -0.0996 | -0.324 | -0.0994 | -0.0492 | 0.271 |
| CGAATTAGGTCAGAACAGGACAGTGAAGGATGAT | 7.02 | 7.15 | 2.8 | 1.42 | 1.73 | 1.09 | 0.149 | 1.31 | 1.19 | 3.29 |
| CAGCCGAGGTCAGGGCCAGTATAGGAGGAACGTT | 1.87 | 3.21 | 0.298 | -0.547 | 2.95 | 3.5 | 0.241 | 4.36 | 0.349 | 4.81 |
| TCTTGTCGATCAACAGGAGGTTAAGAAAGATCGA | 0.771 | 0.105 | -0.14 | -0.175 | -0.727 | 0.727 | -0.0541 | 0.726 | 0.067 | 0.397 |
| ATATGTAGGTTAGCTCGGGTCATTCAGACTAGGC | 6.41 | 6.32 | 1.69 | 1.22 | 2.02 | 4.79 | 1.22 | 3.11 | 0.826 | 2.09 |
| CCGATTGGGGCAAAGGTTACCATACTCAGTACGA | 2.91 | 4.24 | 0.329 | 0.0522 | 1.15 | 2.32 | -0.232 | 3.81 | -0.223 | 2.31 |
| TGAATGAGGTTATACGATCAGGGAACGTTGCAAA | 0.677 | 1.61 | 0.964 | 0.564 | 0.291 | 0.89 | -0.167 | 1.48 | 0.115 | 1.15 |
| GCTGCTAGGTCAACTGATGGTCGGCTAAAGCTCG | 4.58 | 4.01 | 0.404 | -0.469 | 0.839 | 1.4 | -0.734 | 2.31 | -0.561 | 4.45 |
| TCGAGTAGGTTACCCATGGGGCATTCAGCTTTCT | 2.81 | 2.66 | -0.222 | -0.778 | -0.0262 | 0.0585 | -0.728 | 0.457 | -0.95 | 0.891 |
| TGAATGAGGTTAAAGATCAGGGGACGTGGCGTCG | 2.48 | 3.35 | 1.21 | 0.582 | 1.75 | 1.7 | -0.086 | 3.31 | 0.0279 | 2.11 |
| CCTTACGGGTCAAGTTTATAGCACGGGTGGTACG | 2.03 | 3.32 | 1.11 | -0.333 | 4.02 | 3.89 | 0.698 | 4.34 | 1.46 | 4.19 |
| TCTAGTAGATCAAGCAGGTTAAGAAAGCCTGAGT | 1.47 | 0.398 | -0.251 | -0.0304 | 0.0496 | 0.277 | -0.142 | 0.334 | -0.0896 | -0.149 |
| CCGACTGGAGCAAGGTTACCATAACGCACAGCCA | 1.3 | 0.76 | -0.802 | -0.726 | 0.608 | 0.248 | -0.0714 | 0.527 | -0.0817 | 0.876 |
| GCTTACGGGTCAAAGGTTATATCATGAATAGAAT | 4.73 | 5.93 | 2.65 | 2.07 | 4.59 | 6.41 | 0.529 | 8.44 | 1.02 | 4.55 |
| CGAACTAGGTCATCCAGGACGGTGAATACATTGA | 7.81 | 8.21 | 2.02 | 0.711 | 0.484 | 1.5 | 0.391 | 2.02 | 0.0502 | 3.78 |
| AGTCAAAGTTCACTCGGTAACGTAAGATTCAGCT | 0.841 | 2.9 | 1.02 | 1.36 | 2.4 | 4.21 | 2.5 | 3.1 | 1 | 4.76 |
| CGTCAAAGTTCAACTAAGGTAACGTAGAGCACGC | 0.564 | 2.32 | 0.885 | 0.785 | 3.17 | 5.54 | 3.81 | 4.57 | 1.67 | 5.24 |
| AGTCGAAGTTCACTAGGTAACGTAAGATTCAGCT | 1.76 | 3.45 | 0.653 | 0.81 | 0.849 | 1.88 | 1.18 | 0.939 | 0.371 | 2.91 |
